Experimental data as given in PubChem BioAssay AID1159580 (chemical genetic matrix, 2015).
Values joined by “and” are separate entries in the source; they are usually repeats but may differ in a detail not shown here. Equal values may be shown once. About 2,000 (36%) of roughly 5,500 compounds were called active. Another 18% or so got no clear call; they are omitted. No stated cut-off is given here; in the data, active means normalized growth mostly below about 0.91 (no sharp cut-off); inconclusive means no clear call, values can overlap the other calls; inactive means mostly above about 0.92. The list shows a part of the results.

Test: chemical genetic growth profiling, strain panel (AID 1159580);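 further: tested at 20 µM; growth read once vehicle control cultures reached saturation at 30 °C; 1 = growth at the plate median or of vehicle wells; lower values mean less growth of the strain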
Details: S. cerevisiae deletion strains, growth OD

Measured: normalized growth

CN1CCC[C@H]1c1cccnc1
inactive: locus YAL013W, strain DEP1, active compounds read low 0.998 | locus YAL021C, strain ccr4, active compounds read low 1.02 | locus YAL026C, strain drs2, active compounds read low 1.03 | locus YAL030W, strain snc1, active compounds read low 1.02 | locus YBL061C, strain skt5, active compounds read low 1.03 | locus YBR009C, strain hhf1, active compounds read low 1.02 | locus YBR021W, strain FUR4, active compounds read low 0.968 | locus YBR023C, strain chs3, active compounds read low 1.05 | locus YBR171W, strain sec66, active compounds read low 1.05 | locus YBR229C, strain ROT2, active compounds read low 0.992 | locus YBR231C, strain swc5, active compounds read low 1.02 | locus YBR279W, strain paf1, active compounds read low 1.02 | locus YCL011C, strain gbp2, active compounds read low 1.03 | locus YCL016C, strain dcc1, active compounds read low 1.03 | locus YCL029C, strain bik1, active compounds read low 0.995 | locus YCL061C, strain MRC1, active compounds read low 1 | locus YCL069W, strain vba3, active compounds read low 1.04 | locus YCR088W, strain abp1, active compounds read low 1.02 | locus YDL005C, strain med2, active compounds read low 1.03 | locus YDL035C, strain GPR1, active compounds read low 1.01 | locus YDL040C, strain nat1, active compounds read low 1.02 | locus YDL074C, strain BRE1, active compounds read low 1.03 | locus YDL101C, strain DUN1, active compounds read low 0.994 | locus YDL134C, strain PPH21, active compounds read low 0.994 | locus YDL185W, strain tfp1, active compounds read low 0.983 | locus YDL192W, strain arf1, active compounds read low 0.997 | locus YDR001C, strain nth1, active compounds read low 1.03 | locus YDR069C, strain doa4, active compounds read low 1.02 | locus YDR101C, strain arx1, active compounds read low 1 | locus YDR137W, strain rgp1, active compounds read low 1.05 | locus YDR150W, strain NUM1, active compounds read low 0.999 | locus YDR159W, strain sac3, active compounds read low 1 | locus YDR162C, strain NBP2, active compounds read low 1.03 | locus YDR195W, strain ref2 1.02 | locus YDR297W, strain sur2, active compounds read low 1.02 | locus YDR318W, strain mcm21, active compounds read low 0.983 | locus YDR334W, strain swr1, active compounds read low 1.03 | locus YDR335W, strain msn5, active compounds read low 1.03 | locus YDR388W, active compounds read low 0.996 | locus YDR392W, strain spt3, active compounds read low 0.964 | locus YDR502C, strain sam2, active compounds read low 1 | locus YEL003W, strain gim4, active compounds read low 1.02 | locus YEL037C, strain rad23, active compounds read low 1.03 | locus YEL061C, strain CIN8 (second series), active compounds read low 1.03 | locus YEL061C, strain CIN8, active compounds read low 0.993 | locus YER015W, strain faa2, active compounds read low 1.03 | locus YER016W, strain bim1, active compounds read low 1.02 | locus YER110C, active compounds read low 0.985 | locus YER111C, strain swi4, active compounds read low 1.04 | locus YER155C, strain BEM2 (second series), active compounds read low 0.991 | locus YER155C, strain BEM2, active compounds read low 0.992 | locus YER167W, strain BCK2, active compounds read low 0.98 | locus YFR010W, strain ubp6, active compounds read low 1.03 | locus YGL078C, strain dbp3, active compounds read low 0.994 | locus YGL086W, strain mad1, active compounds read low 0.969 | locus YGL167C, strain pmr1, active compounds read low 1.04 | locus YGL173C, strain kem1, active compounds read low 1.03 | locus YGL227W, strain vid30, active compounds read low 1.04 | locus YGL240W, strain doc1, active compounds read low 1 | locus YGL248W, strain PDE1, active compounds read low 0.985 | locus YGL253W, strain hxk2, active compounds read low 1.04 | locus YGR078C, strain PAC10, active compounds read low 1.04 | locus YGR135W, strain pre9, active compounds read low 1 | locus YGR229C, strain SMI1, active compounds read low 1.02 | locus YGR252W, strain gcn5, active compounds read low 0.949 | locus YHR013C, strain ard1, active compounds read low 1.06 | locus YHR027C, strain rpn1, active compounds read low 1.03 | locus YHR030C, strain SLT2, active compounds read low 0.991 and 0.959 | locus YHR079C, strain IRE1 (second series), active compounds read low 0.996 | locus YHR079C, strain IRE1, active compounds read low 1.03 | locus YHR094C, strain hxt1, active compounds read low 0.989 | locus YHR129C, strain ARP1, active compounds read low 0.99 | locus YHR142W, strain chs7, active compounds read low 1.06 | locus YHR200W, strain rpn10, active compounds read low 0.981 | locus YIL066C, strain RNR3, active compounds read low 0.985 | locus YIL073C, strain SPO22, active compounds read low 0.968 | locus YIL125W, strain kgd1, active compounds read low 0.997 | locus YIR030C, strain dcg1, active compounds read low 0.995 | locus YJL092W, strain hpr5, active compounds read low 1.02 | locus YJL095W, strain BCK1 (second series), active compounds read low 1.02 | locus YJL095W, strain BCK1, active compounds read low 1.01 and 0.947 | locus YJL115W, strain asf1, active compounds read low 1.02 | locus YJL129C, strain trk1, active compounds read low 1.07 | locus YJL134W, strain LCB3, active compounds read low 0.989 | locus YJL154C, strain vps35, active compounds read low 1.02 | locus YJL164C, strain tpk1, active compounds read low 1.02 | locus YJL166W, strain qcr8, active compounds read low 1.03 | locus YJL168C, strain set2, active compounds read low 0.994 | locus YJL187C, strain SWE1 (second series), active compounds read low 0.997 | locus YJL187C, strain SWE1, active compounds read low 1.02 | locus YJR043C, strain POL32, active compounds read low 0.995 | locus YJR066W, strain TOR1, active compounds read low 0.943
